{
  "source": "the supplement of paper PMC9135407",
  "tested_on": "primary human hepatic stellate cells (donor 1)",
  "experiment": "scaled lipid accumulation score (0 = DMSO-like, 1 = nortriptyline-like); higher = stronger HSC inactivation (lipid re-accumulation), active = hit call of the paper",
  "details": "48 h",
  "key": {"[1]": {"details": "library stock concentration: 3.33 mM"}, "[2]": {"details": "library stock concentration: 10 mM"}, "[3]": {"details": "library stock concentration: 1 mM"}, "[4]": {"details": "library stock concentration: 6.9 mM"}},
  "note": "Values joined by “and” are separate entries in the source; they are usually repeats but may differ in a detail not shown here. Equal values may be shown once. Where a name gives a salt, the structure may show the parent alone. Among all 5,800 compounds or so, about 620 (11%) showed activity. Shown is part of a subset that was picked to be rich in actives. Unmarked numbers belong to inactive results.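 The calls were made as follows: active = score above a cut-off or among the top three wells of a plate; in these data no inactive exceeds 0.85.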",
  "data": [
    {"smiles": "O=C1C=CC[C@@H]2[C@H]3CCCN4CCC[C@@H](CN12)[C@@H]34", "note": "[Sophocarpine]", "values": [
      {"measurement": "scaled lipid accumulation score", "setting": "[1]", "result": "≤ 0"},
      {"measurement": "scaled lipid accumulation score", "setting": "[2]", "result": "≤ 0"}
    ]},
    {"smiles": "CCCCC/C=C\\C/C=C\\C/C=C\\C/C=C\\CCCC(=O)NCCOP(=O)(O)O", "note": "[Arachidonoyl Ethanolamide Phosphate]", "values": [
      {"measurement": "scaled lipid accumulation score", "setting": "[3]", "result": "≤ 0"}
    ]},
    {"smiles": "C/C(=C\\c1csc(C)n1)[C@@H]1C[C@@H]2O[C@]2(C)CCC[C@H](C)[C@H](O)[C@@H](C)C(=O)C(C)(C)[C@@H](O)CC(=O)O1", "note": "[Epothilone B (EPO906, Patupilone)]", "values": [
      {"measurement": "scaled lipid accumulation score", "setting": "[1]", "result": "≤ 0"},
      {"measurement": "scaled lipid accumulation score", "setting": "[2]", "result": "≤ 0"}
    ]},
    {"smiles": "CCCCC/C=C\\C/C=C\\C/C=C\\C/C=C\\CCCC(N)=O", "note": "[Arachidonamide]", "values": [
      {"measurement": "scaled lipid accumulation score", "setting": "[3]", "result": "≤ -0.021"}
    ]},
    {"smiles": "CCCCC/C=C\\C/C=C\\C/C=C\\C/C=C\\CCCC(N)=O", "note": "[Arachidonoyl amide]", "values": [
      {"measurement": "scaled lipid accumulation score", "setting": "[3]", "result": "≤ 0"}
    ]},
    {"smiles": "CN1C2CCC1CC(OC(c1ccccc1)c1ccc(Cl)cc1)C2.Cl", "note": "(configuration not stated)", "values": [
      {"measurement": "scaled lipid accumulation score", "setting": "[2]", "result": "1.07 (active)"}
    ]},
    {"smiles": "COc1cc(C(=O)OC2CC3CCC(C2)N3C)ccc1O", "note": "(configuration not stated) [Fillalbin]", "values": [
      {"measurement": "scaled lipid accumulation score", "result": "≤ 0"}
    ]},
    {"smiles": "CN1[C@@H]2CC[C@H]1C[C@@H](OC(c1ccccc1)c1ccccc1N)C2", "note": "(some centres not stated) [Aminobenztropine]", "values": [
      {"measurement": "scaled lipid accumulation score", "setting": "[2]", "result": 0.656}
    ]},
    {"smiles": "CN1[C@H]2C[C@H](OC(=O)[C@H](CO)c3ccccc3)C[C@@H]1[C@@H](O)C2", "values": [
      {"measurement": "scaled lipid accumulation score", "setting": "[2]", "result": "≤ 0"}
    ]},
    {"smiles": "CN1[C@@H]2CC[C@H]1C[C@@H](OC1c3ccccc3CCc3ccccc31)C2", "note": "[Deptropine citrate]", "values": [
      {"measurement": "scaled lipid accumulation score", "result": 0.266}
    ]},
    {"smiles": "CN1[C@H]2C[C@H](OC(=O)[C@H](CO)c3ccccc3)C[C@@H]1[C@@H](O)C2", "note": "[Anisodamine]", "values": [
      {"measurement": "scaled lipid accumulation score", "setting": "[2]", "result": 0.076}
    ]},
    {"smiles": "CN1C2CCC1CC(OC(c1ccc(F)cc1)c1ccc(F)cc1)C2.Cl", "note": "(configuration not stated)", "values": [
      {"measurement": "scaled lipid accumulation score", "setting": "[2]", "result": "1.29 (active)"}
    ]},
    {"smiles": "CC(C)(C)OC(=O)NC1[C@H]2CNC[C@@H]12", "note": "(some centres not stated)", "values": [
      {"measurement": "scaled lipid accumulation score", "setting": "[2]", "result": "≤ -0.033"}
    ]},
    {"smiles": "CCCCCCCCCCCCCCCCSP(=O)([O-])OCC[N+](C)(C)C", "note": "[thio-Miltefosine]", "values": [
      {"measurement": "scaled lipid accumulation score", "setting": "[3]", "result": "≤ 0"}
    ]},
    {"smiles": "CCCCC/C=C\\C/C=C\\C/C=C\\C/C=C\\CCCC(=O)NCc1ccoc1", "values": [
      {"measurement": "scaled lipid accumulation score", "setting": "[3]", "result": "≤ 0"}
    ]},
    {"smiles": "CCCCC(C#N)(Cn1cncn1)c1ccc(Cl)cc1", "note": "(configuration not stated) [Myclobutanil]", "values": [
      {"measurement": "scaled lipid accumulation score", "setting": "[4]", "result": "≤ 0"}
    ]},
    {"smiles": "[O-][n+]1ccccc1[S-].[O-][n+]1ccccc1[S-].[Zn+2]", "note": "[Pyrithione zinc]", "values": [
      {"measurement": "scaled lipid accumulation score", "setting": "library stock concentration: 6.3 mM", "result": 0.435},
      {"measurement": "scaled lipid accumulation score", "setting": "[2]", "result": 0.127}
    ]},
    {"smiles": "c1cncc([C@@H]2CCCCN2)c1", "note": "[Anabasine]", "values": [
      {"measurement": "scaled lipid accumulation score", "result": "≤ 0"}
    ]},
    {"smiles": "Fc1cc(F)c2c(c1)[C@H]1C=CC[C@@H]1C(c1cccnc1)N2", "note": "(some centres not stated) [Golgicide A]", "values": [
      {"measurement": "scaled lipid accumulation score", "setting": "[1]", "result": "0.872 (active)"},
      {"measurement": "scaled lipid accumulation score", "setting": "[2]", "result": "1.03 (active)"}
    ]},
    {"smiles": "c1cncc([C@@H]2CCCN2)c1", "note": "[Nornicotine]", "values": [
      {"measurement": "scaled lipid accumulation score", "setting": "[2]", "result": "≤ 0"}
    ]},
    {"smiles": "C[C@H](CCC(=O)O)C[C@H](C)C[C@H](C)C(=O)/C=C(\\O)[C@H](C)C[C@H](C)C/C=C/[C@@H](C)[C@@H](O)[C@@H](C)[C@@H](O)C[C@@H]1CC[C@@](C)([C@H]2CC[C@@](C)([C@@H](C)O)O2)O1", "note": "[Ionomycin]", "values": [
      {"measurement": "scaled lipid accumulation score", "setting": "library stock concentration: 7.1 mM", "result": 0.48}
    ]},
    {"smiles": "O=C1CN=C(c2ccccc2)c2cc([N+](=O)[O-])ccc2N1", "note": "[Nitrazepam]", "values": [
      {"measurement": "scaled lipid accumulation score", "setting": "[2]", "result": "≤ 0"}
    ]},
    {"smiles": "COc1ccc(CNC(=O)/C=C/c2ccc3[nH]cc(CCN(C)C)c3c2)cc1", "note": "[listing 1 of 2 here]", "values": [
      {"measurement": "scaled lipid accumulation score", "setting": "[2]", "result": 0.736}
    ]},
    {"smiles": "COc1ccc2[nH]cc(CCN)c2c1", "note": "[5-Methoxytryptamine]", "values": [
      {"measurement": "scaled lipid accumulation score", "setting": "[2]", "result": "≤ 0"}
    ]},
    {"smiles": "COc1ccc(CNC(=O)/C=C/c2ccc3[nH]cc(CCN(C)C)c3c2)cc1", "note": "[listing 2 of 2 here]", "values": [
      {"measurement": "scaled lipid accumulation score", "setting": "[2]", "result": "1.03 (active)"}
    ]},
    {"smiles": "COc1ccc2[nH]cc(CCN)c2c1", "note": "[O-Methylserotonin hydrochloride]", "values": [
      {"measurement": "scaled lipid accumulation score", "setting": "[2]", "result": "≤ -0.055"}
    ]},
    {"smiles": "O[C@H]1[C@H](O)[C@@H](O)CN2CC[C@H](O)[C@H]12", "note": "[Castanospermine]", "values": [
      {"measurement": "scaled lipid accumulation score", "setting": "[2]", "result": "≤ 0"},
      {"measurement": "scaled lipid accumulation score", "setting": "library stock concentration: 26.4 mM", "result": 0.125}
    ]},
    {"smiles": "CCCCCC=CCC=CCC=CCC=CCCCC(=O)NCC(O)CC(=O)O", "note": "(configuration not stated) [N-Arachidonoyl-3-hydroxy-.gamma.-Aminobutyric Acid]", "values": [
      {"measurement": "scaled lipid accumulation score", "setting": "[3]", "result": "≤ 0"}
    ]},
    {"smiles": "CC[C@H]1CN2CC[C@H]1C[C@H]2[C@H](O)c1ccnc2ccc(OC)cc12", "note": "[Hydroquinine hydrobromide hydrate]", "values": [
      {"measurement": "scaled lipid accumulation score", "result": "≤ 0"}
    ]},
    {"smiles": "CCCC[C@H]1C(=O)O[C@H](C)[C@H](NC(=O)c2cccc(NC=O)c2OC)C(=O)O[C@@H](C)[C@@H]1OC(=O)CC(C)C", "note": "[2-methoxyantimycin A3]", "values": [
      {"measurement": "scaled lipid accumulation score", "setting": "library stock concentration: 9.4 mM", "result": 0.292}
    ]},
    {"smiles": "CC(C)(C)c1cc(C=C(C#N)C#N)cc(C(C)(C)C)c1O", "note": "[Tyrphostin A9]", "values": [
      {"measurement": "scaled lipid accumulation score", "setting": "[2]", "result": 0.728}
    ]},
    {"smiles": "CC(C)(C)c1cc(C=C(C#N)C#N)cc(C(C)(C)C)c1O", "note": "[Tyrphostin 9] [listing 1 of 2 here]", "values": [
      {"measurement": "scaled lipid accumulation score", "setting": "[2]", "result": "1.27 (active)"}
    ]},
    {"smiles": "CC(C)(C)c1cc(C=C(C#N)C#N)cc(Br)c1O", "values": [
      {"measurement": "scaled lipid accumulation score", "setting": "[1]", "result": "≤ 0"},
      {"measurement": "scaled lipid accumulation score", "setting": "[2]", "result": "≤ 0"}
    ]},
    {"smiles": "CC(C)(C)c1cc(C=C(C#N)C#N)cc(C(C)(C)C)c1O", "note": "[Tyrphostin 9] [listing 2 of 2 here]", "values": [
      {"measurement": "scaled lipid accumulation score", "setting": "[1]", "result": 0.175},
      {"measurement": "scaled lipid accumulation score", "setting": "library stock concentration: 17.7 mM", "result": 0.752}
    ]},
    {"smiles": "C[C@]12CC[C@H]3[C@@H](CCC4=CC(=O)CC[C@@]43C)[C@@H]1CC[C@@H]2O", "note": "[Testosterone]", "values": [
      {"measurement": "scaled lipid accumulation score", "setting": "[4]", "result": 0.032},
      {"measurement": "scaled lipid accumulation score", "setting": "[2]", "result": "0.108 and 0.479"}
    ]},
    {"smiles": "Oc1cc2c(cc1O)[C@H]1c3ccccc3CN[C@@H]1CC2", "note": "(racemic) [Dihydrexidine hydrochloride]", "values": [
      {"measurement": "scaled lipid accumulation score", "setting": "[2]", "result": 0.823}
    ]},
    {"smiles": "CCCC[N+]1(C)[C@@H]2C[C@@H](OC(=O)[C@H](CO)c3ccccc3)C[C@H]1[C@@H]1O[C@@H]12", "note": "(single isomer, unassigned; (-)) [(-)-Scopolamine,n-Butyl-, bromide]", "values": [
      {"measurement": "scaled lipid accumulation score", "setting": "[2]", "result": "≤ 0"}
    ]},
    {"smiles": "CC(N)Cc1c[nH]c2ccc(O)cc12", "note": "(stereo not drawn) [alpha-Methyl-5-hydroxytryptamine maleate]", "values": [
      {"measurement": "scaled lipid accumulation score", "setting": "[2]", "result": "≤ -0.055"}
    ]},
    {"smiles": "CC(N)Cc1c[nH]c2ccc(O)cc12", "note": "(configuration not stated)", "values": [
      {"measurement": "scaled lipid accumulation score", "setting": "[2]", "result": "≤ 0"}
    ]},
    {"smiles": "CC(N)Cc1c[nH]c2ccc(OCc3cccs3)cc12", "note": "(configuration not stated)", "values": [
      {"measurement": "scaled lipid accumulation score", "setting": "[3]", "result": 0.315}
    ]},
    {"smiles": "CC(N)Cc1c[nH]c2ccc(OCc3cccs3)cc12.Cl", "note": "(configuration not stated)", "values": [
      {"measurement": "scaled lipid accumulation score", "setting": "[2]", "result": "1.18 (active)"}
    ]},
    {"smiles": "CNCCc1c[nH]c2ccc(O)cc12", "note": "[N-omega-Methyl-5-hydroxytryptamine oxalate salt]", "values": [
      {"measurement": "scaled lipid accumulation score", "setting": "[2]", "result": "≤ -0.055"}
    ]},
    {"smiles": "CCCCCCCCCOc1ccc2[nH]cc(CCN)c2c1", "note": "[5-Nonyloxytryptamine]", "values": [
      {"measurement": "scaled lipid accumulation score", "setting": "library stock concentration: 9.9 mM", "result": 0.5}
    ]},
    {"smiles": "CC(N)Cc1c[nH]c2ccc(OCc3cccs3)cc12.Cl", "note": "(configuration not stated) [BW 723C86 hydrochloride]", "values": [
      {"measurement": "scaled lipid accumulation score", "setting": "[2]", "result": "1.3 (active)"}
    ]}
  ]
}
